Molecules are shown by their SMILES. Inconclusive results are not listed. Activity calls are given as the source filed them.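 Rule for the calls, unless noted: active = RAM network inhibition above 8.4% in each of two replicates, 3 SD over the compound average; inconclusive = above 8.4% inhibition in only one replicate; inactive = 8.4% inhibition or less in each replicate.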

A short description of experiment [1]: reducers of endogenous Her2 protein level, primary screen, SKBR3 breast tumor cells, AlphaScreen, ATP viability (AID 461;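 active = Her2 level under about 52% in both replicate screens, with viability over 70% of control, limit read from the data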;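 for Her2 level: lower value means less Her2 protein in the cells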;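 for viability: percent of carrier control wells set as 100% viability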). To be noted: 18-24 h, measured here: SKBR3 viability, ATP luminescence, at 10 µM. In general terms: In Alpha technology, singlet oxygen from a donor bead excites a nearby acceptor bead.
In experiment [2] the target is Receptor tyrosine-protein kinase erbB-2 (Homo sapiens) (UniProt P04626). The description is as above. To be noted: 18-24 h, at 10 µM, stronger effect = lower value.
Experiment [3] in a line: SK-BR-3 cell growth inhibitors, pilot screen, 24 h, human (AID 572;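 active = viability at or below 10% of carrier control in both of two separate runs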;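 note: compound exposure lasted between 18 and 24 h rather than exactly 24 h; 100% = carrier-treated control wells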). The following applies: SK-BR-3 viability, CellTiter-Glo luminescence, at 10 µM, stronger effect = lower value. For orientation: In ATP-based viability assays light output follows the ATP content of the culture.
Experiment [4] can be described thus: HUVEC growth inhibition – cell-based, human, primary screen (AID 575;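 active = viability at or below 30% in both replicate assays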;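 note: 100% = median of untreated cell wells with 0.1% DMSO on each plate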). The following applies: HUVEC proliferation, CellTiter-Glo luminescence, 72 h; at 10 µM; stronger effect = lower value.
The nature of experiment [5]: growth inhibitors of H69AR lung tumor, primary screen, human, duplicate replicates (AID 580;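 active = viability at or under a set limit in both replicates, limit being median viability minus 3 SD, cut at about 48% in these data, passing the limit was not always enough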;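 note: 100% = mean luminescence of untreated wells and 0% = no signal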). To be noted: H69AR lung tumor cells viability, ATP luminescence, 72 h; at 10 µM; stronger effect = lower value.
Experiment [6] can be described thus: reversal of MRP1-mediated doxorubicin resistance, pilot screen, H69AR cells, doxorubicin co-treatment (AID 601;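 active = viability loss from added drug above about 55%, and viability with drug at most 40%, in both replicates, limit read from the data, passing the limit was not always enough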). The following applies: CellTiter-Glo, 72 h, at 10 µM; for differential viability (reversal): stronger effect = higher value.
The nature of experiment [7]: 384-well plate pilot, post-Golgi transport modulator project, inhibition of yeast transport mutant growth (AID 636; in the data active = inhibition above about 31%). To be noted: absorbance 615 nm, about 18 h, stronger effect = higher value.
Experiment [8] can be described thus: growth suppression of yeast trafficking mutant, preliminary HTS, modulators of trafficking downstream of Golgi apparatus project, 1536-format plate, OD 615 nm (AID 637; in the data active = inhibition above about 30%). To be noted: yeast transport mutant growth, absorbance 615 nm, 18 h; stronger effect = higher value.
Experiment [9] is described as follows: OD615 S. cerevisiae growth inhibition, permissive medium, pilot counter-assay, permissive growth control for S. cerevisiae lifespan shortening project (AID 705;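 active = growth inhibition above 25% in both replicates, a cutoff set 3 SD above the mean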). The following applies: OD615, 24 h, at 10 µM, stronger effect = higher value.
A short description of experiment [10]: Restrictive medium S. cerevisiae growth inhibition, OD615, pilot screen of yeast lifespan reduction project, restrictive growth control (AID 706;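 active = growth inhibition above a set limit, 3 SD over mean compound inhibition, in both replicates, cut at about 43% in these data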;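 note: modified DeaD lifespan yeast strain shifted to restrictive glucose medium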). The following applies: OD615, 48 h, at 10 µM, stronger effect = higher value.
A short description of experiment [11]: viability gain of MRP-1-high H69AR cells under doxorubicin, pilot screen, MRP-1 activator project, CellTiter-Glo, duplicate (AID 807;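 active = viability increase at or above a cutoff of the median across tested compounds plus 3 SD, cut at about 8.5% in these data, passing the limit was not always enough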;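 note: compound pretreatment 18-22 h then 72 h combined with doxorubicin; 0% = doxorubicin alone and 100% = vehicle without doxorubicin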). To be noted: H69AR viability with doxorubicin, CellTiter-Glo luminescence; at 10 µM; stronger effect = higher value.
A short description of experiment [12]: growth suppression of beta-catenin knockout HCT116, pilot screen, human colon tumor cells (AID 823;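 active = cell viability at or below a set limit in both duplicate runs, the limit being the all-compound median minus 4 SD, cut at about 23% in these data, passing the limit was not always enough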;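 note: 0% = wells killed by 20 µM Hyamine and 100% = untreated DMSO cell wells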). To be noted: CellTiter-Glo, 60 h, at 10 µM, stronger effect = lower value.
A short description of experiment [13]: growth suppression of PTEN-deleted HCT116, pilot screen, cell-based, HCT116 clonal line, CellTiter-Glo (AID 824;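 active = viability at or below 27.92% in each of two runs, the all-compound median minus 4 SD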;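 note: 0% = 20 µM Hyamine control and 100% = vehicle cell control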). The following applies: 60 h, at 10 µM, stronger effect = lower value.
The nature of experiment [14]: inhibitors of the yeast RAM network, pilot screen, dse1pr::URA3 reporter, 5-FOA selection (AID 869;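 active = inhibition over a set limit, the all-compound mean plus 3 SD, in both replicate runs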;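 note: 0% = DMSO wells with no growth and 100% = 10 µM 1-NA-PP1 with full growth; RAM network block rescues cells from 5-FOA so hits raise OD615 growth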). The following applies: S. cerevisiae dse1pr::URA3 5-FOA growth, OD615, 2 d; at 10 µM; stronger effect = higher value; strain carries analog-sensitive mutant Cbk1 kinase.
The nature of experiment [15]: RAM signaling pathway blockade in yeast – S. cerevisiae, Pdr1DBD-CYC8 efflux-inhibited sensitized strain, primary screen (AID 1298).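 Note: 0% = DMSO untreated cells without growth and 100% = 10 µM 1-NA-PP1 full growth; higher means more yeast growth rescued from 5-FOA killing.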 The following applies: S. cerevisiae cbk1-as DSE1-URA3 strain, 5-FOA growth OD615, 2 d; at 50 µM; stronger effect = higher value.
Setting [16] is: H69AR cells + 2 uM doxorubicin, measured here: viability with 2 uM doxorubicin, stronger effect = lower value.
The mark [17] stands for this setting: H69AR cells, compound alone cytotoxicity.

Sequence of Receptor tyrosine-protein kinase erbB-2 (Homo sapiens) (P04626 whole entry, looked up): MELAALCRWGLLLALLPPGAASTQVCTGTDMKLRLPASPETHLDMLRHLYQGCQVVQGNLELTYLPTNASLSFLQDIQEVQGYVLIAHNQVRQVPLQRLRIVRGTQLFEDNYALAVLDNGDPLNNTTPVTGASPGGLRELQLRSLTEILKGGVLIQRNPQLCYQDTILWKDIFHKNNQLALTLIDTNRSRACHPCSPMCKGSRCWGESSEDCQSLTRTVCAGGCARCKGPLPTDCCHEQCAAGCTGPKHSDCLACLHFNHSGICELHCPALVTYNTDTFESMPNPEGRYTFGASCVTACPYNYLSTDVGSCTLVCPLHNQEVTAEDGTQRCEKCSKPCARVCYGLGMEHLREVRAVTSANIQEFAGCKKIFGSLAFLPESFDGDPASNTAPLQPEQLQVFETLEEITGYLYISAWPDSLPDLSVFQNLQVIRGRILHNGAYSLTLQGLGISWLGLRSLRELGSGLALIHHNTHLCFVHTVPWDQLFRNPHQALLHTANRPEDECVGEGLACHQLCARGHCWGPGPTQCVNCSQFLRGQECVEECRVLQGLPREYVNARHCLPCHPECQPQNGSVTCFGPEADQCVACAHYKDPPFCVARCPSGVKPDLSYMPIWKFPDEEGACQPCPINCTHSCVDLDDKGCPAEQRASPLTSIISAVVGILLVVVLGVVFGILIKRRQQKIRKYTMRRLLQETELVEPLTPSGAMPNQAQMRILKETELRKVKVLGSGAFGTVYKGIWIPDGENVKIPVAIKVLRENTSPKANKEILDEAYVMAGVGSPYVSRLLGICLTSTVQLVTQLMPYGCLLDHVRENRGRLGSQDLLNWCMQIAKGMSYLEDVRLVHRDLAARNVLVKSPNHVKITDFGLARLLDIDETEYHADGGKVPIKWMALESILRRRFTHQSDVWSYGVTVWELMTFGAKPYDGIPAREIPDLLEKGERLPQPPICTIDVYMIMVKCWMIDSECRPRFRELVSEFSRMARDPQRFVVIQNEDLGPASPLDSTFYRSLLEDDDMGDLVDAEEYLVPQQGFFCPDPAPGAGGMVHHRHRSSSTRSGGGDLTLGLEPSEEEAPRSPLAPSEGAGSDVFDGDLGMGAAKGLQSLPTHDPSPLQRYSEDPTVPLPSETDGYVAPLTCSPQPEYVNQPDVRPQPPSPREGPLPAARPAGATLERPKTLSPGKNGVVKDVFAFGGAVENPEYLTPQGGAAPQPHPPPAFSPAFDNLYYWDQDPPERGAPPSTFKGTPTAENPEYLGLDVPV

The viability is a read-out of living cells in per cent, often relative to untreated cells. For orientation: inhibition means the relative decrease from the control value, in per cent. `CCC1CCCCN1CCCNC(=O)CC1Oc2ccc(C)cc2NC1=O` (stereo not drawn): the viability in [1] was 110%; in [3], 110% (inactive); in [4] it was 74.3% (inactive); in experiment [5], 89.1% (inactive); in experiment [6] (setting [16]), 92.9%; in experiment [6] (setting [17]), 89.1%. Also, the figures for the viability in experiment [12] and in experiment [13] were 95% (inactive) and 91.1% (inactive), respectively. For the same compound, the Her2 level in experiment [2] was 97.5% (inactive). Also, the differential viability (reversal) in experiment [6] (H69AR cells + 2 uM doxorubicin) is -3.82% (inactive). The inhibition was -2.27% (inactive) in experiment [7], -0.49% (inactive) in experiment [8] and 1.57% (inactive) in experiment [14]. Moreover, the growth inhibition in experiment [9] was 2.28% (inactive); in [10] it was 0.165% (inactive). Moreover, the viability increase in experiment [11] is -3.12% (inactive). For the same compound, the RAM network inhibition in experiment [15] was 2.53% (inactive).

For `CCOc1ccc(N(CC(=O)OC)S(=O)(=O)c2ccc(OC)c(OC)c2)cc1`, the viability was 108% in [1]; 108% (inactive) in experiment [3]; 87.2% (inactive) in experiment [4]; 106% (inactive) in experiment [5]; 99.4% in experiment [6] (setting [16]); 106% in experiment [6] (setting [17]). For the same compound, the viability was 99.9% (inactive) in experiment [12] and 106% (inactive) in experiment [13]. In experiment [2], the Her2 level is 122% (inactive). Further, in experiment [6] (H69AR cells + 2 uM doxorubicin), the differential viability (reversal) is 6.15% (inactive). In addition, the inhibition in experiment [7] is 3.12% (inactive); in experiment [8] it was -4.83% (inactive); in experiment [14] it was 0.39% (inactive). Moreover, the growth inhibition was -11.6% (inactive) in experiment [9] and -4.04% (inactive) in experiment [10]. For the same compound, the viability increase in experiment [11] is -0.96% (inactive). Also, the RAM network inhibition in experiment [15] was 2.44% (inactive).

Regarding `CC(=O)N1CCc2c(sc(NC(=O)c3ccc(S(=O)(=O)N(C)C)cc3)c2C#N)C1`, the viability in experiment [1] was 83.5%; in experiment [3], 83.5% (inactive); in experiment [4], 73.3% (inactive); in experiment [5] it was 87.5% (inactive); in experiment [6] (setting [16]), 81.5%; in experiment [6] (setting [17]) it was 87.5%. The viability in experiment [12] is 104% (inactive); in experiment [13], 94.3% (inactive). Further, the Her2 level in experiment [2] was 105% (inactive). The differential viability (reversal) in experiment [6] (H69AR cells + 2 uM doxorubicin) is 5.97% (inactive). In addition, the inhibition in experiment [7] is -2.27% (inactive); in experiment [8], -5.41% (inactive); in experiment [14] it was 0.115% (inactive). Besides, the growth inhibition was -4.59% (inactive) in [9] and 4.39% (inactive) in experiment [10]. Moreover, in [11], the viability increase is -3.73% (inactive). Also, the RAM network inhibition in experiment [15] is 1.67% (inactive).

As for `Cc1ccc(N=Cc2ccc[nH]2)c(O)c1`, the viability was 96% in experiment [1]; 96% (inactive) in [3]; 76.8% (inactive) in experiment [4]; 81.9% (inactive) in experiment [5]; 96.4% in experiment [6] (setting [16]); 81.9% in [6] (setting [17]). Besides, the values for the viability in experiment [12] and in experiment [13] were 71.8% (inactive) and 88.4% (inactive), respectively. Further, the Her2 level in [2] was 88.5% (inactive). Besides, in experiment [6] (H69AR cells + 2 uM doxorubicin), the differential viability (reversal) was -14.5% (inactive). Moreover, the inhibition is -2.56% (inactive) in [7], 0.5% (inactive) in experiment [8] and 1.36% (inactive) in [14]. Further, the growth inhibition is -20.2% (inactive) in experiment [9] and -5.83% (inactive) in experiment [10]. The viability increase in [11] was -4.28% (inactive). Further, in [15], the RAM network inhibition was 0.26% (inactive).

Consider `O=C(Nc1ccc(N2C(=O)C3C4C=CC(C4)C3C2=O)cc1)Nc1nncs1` (stereo not drawn), for which the viability in [1] is 92%; in [3] it was 92% (inactive); in experiment [4] it was 96.2% (inactive); in experiment [5] it was 87.8% (inactive); in experiment [6] (setting [16]), 85.6%; in experiment [6] (setting [17]), 87.8%. The viability was 97.6% (inactive) in experiment [12] and 95.3% (inactive) in experiment [13]. Besides, in experiment [2], the Her2 level is 108% (inactive). Also, in experiment [6] (H69AR cells + 2 uM doxorubicin), the differential viability (reversal) is 2.15% (inactive). Besides, the inhibition in experiment [7] is -3.47% (inactive); in [8], 0.83% (inactive); in [14], 0.53% (inactive). Besides, the growth inhibition in experiment [9] was -7.11% (inactive); in experiment [10] it was 6.49% (inactive). Further, the viability increase in experiment [11] was -1.28% (inactive). Also, the RAM network inhibition in experiment [15] is 3.5% (inactive).

For `CCCCCn1c(=O)[nH]c2cc(C(=O)NCCCN3CCCCC3)ccc2c1=O`, the viability in [1] is 76%; in experiment [3], 76% (inactive); in experiment [4], 86.5% (inactive); in [5] it was 88.7% (inactive); in experiment [6] (setting [16]), 82%; in experiment [6] (setting [17]), 88.7%. Also, the viability is 75.1% (inactive) in [12] and 77.5% (inactive) in [13]. In experiment [2], the Her2 level is 74.5% (inactive). Also, the differential viability (reversal) in experiment [6] (H69AR cells + 2 uM doxorubicin) was 6.66% (inactive). Moreover, the inhibition in experiment [7] was -6.76% (inactive); in experiment [8], 5.33% (inactive); in experiment [14], -0.475% (inactive). Besides, the growth inhibition was -6.6% (inactive) in experiment [9] and 6.35% (inactive) in experiment [10]. Besides, the viability increase in experiment [11] is -2.74% (inactive). For the same compound, the RAM network inhibition in experiment [15] was 0.41% (inactive).

Turning to `C=CCSc1nnc(-c2cccnc2)o1`, the viability in experiment [1] was 95%; in experiment [3] it was 95% (inactive); in [4], 103% (inactive); in [5] it was 96.9% (inactive); in experiment [6] (setting [16]), 87.8%; in experiment [6] (setting [17]), 96.9%. The viability in experiment [12] and in [13] was 101% (inactive) throughout. Besides, in [2], the Her2 level is 99.5% (inactive). Also, the differential viability (reversal) in experiment [6] (H69AR cells + 2 uM doxorubicin) is 9.17% (inactive). Moreover, the inhibition in experiment [7] was -5.6% (inactive); in experiment [8], 9% (inactive); in [14] it was 0.94% (inactive). Moreover, the growth inhibition is -1.77% (inactive) in [9] and 7.71% (inactive) in experiment [10]. Moreover, the viability increase in experiment [11] is -1.02% (inactive). Further, in experiment [15], the RAM network inhibition is 0.16% (inactive).

As for `CCOCCn1c(CN2CCN(CC)CC2)nc2c1c(=O)n(C)c(=O)n2C`, the viability in [1] is 121%; in experiment [3], 121% (inactive); in [4], 94.2% (inactive); in [5] it was 91.8% (inactive); in experiment [6] (setting [16]) it was 87.1%; in experiment [6] (setting [17]), 91.8%. For the same compound, the values for the viability in experiment [12] and in experiment [13] were 103% (inactive) and 97.6% (inactive), respectively. Moreover, the Her2 level in [2] was 109% (inactive). In addition, the differential viability (reversal) in experiment [6] (H69AR cells + 2 uM doxorubicin) was 4.7% (inactive). Besides, the inhibition is -1.6% (inactive) in experiment [7], -4.33% (inactive) in experiment [8] and 1.31% (inactive) in [14]. Besides, the growth inhibition in experiment [9] is 5.99% (inactive); in experiment [10], 1.91% (inactive). Moreover, the viability increase in [11] is -1.7% (inactive). The RAM network inhibition in experiment [15] is -1.34% (inactive).

In the case of `CCOc1ccccc1N1Cc2cc(C)c(C)cc2C1`, the viability in experiment [1] is 92.5%; in [3] it was 92.5% (inactive); in [4], 90.4% (inactive); in [5], 88.1% (inactive); in experiment [6] (setting [16]), 97.7%; in experiment [6] (setting [17]), 88.1%. Also, the viability in [12] is 63.6% (inactive); in experiment [13], 59.3% (inactive). Also, the Her2 level in experiment [2] is 104% (inactive). In addition, in [6] (H69AR cells + 2 uM doxorubicin), the differential viability (reversal) was -9.66% (inactive). Also, the inhibition in [7] was -6.27% (inactive); in experiment [8] it was -0.83% (inactive); in experiment [14] it was 2.19% (inactive). Further, the growth inhibition is -16.8% (inactive) in [9] and -12.1% (inactive) in [10]. In addition, the viability increase in experiment [11] was -2.58% (inactive). In addition, the RAM network inhibition in experiment [15] was 2.05% (inactive).

These data come from PubChem BioAssay.
